# Source: PubChem BioAssay
# The source made the active and inactive calls.
# Experiments:
# [1] = small molecules captured by biotinylated probe aFSTL3 – biochemical, small-molecule microarray, fluorescence 635/667, stem cell growth factor project, primary screen (AID 1064); settings: higher = more signal;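 also: measures binding of the biotinylated anti-FSTL3 antibody to printed compounds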
# [2] = binders from COS7 lysate, DM2A8 probe, primary screen, torsin A project, cell lysate, small-molecule microarray, fluorescence 635/667 (AID 1065); settings: higher = more signal, COS7 lysate expressing mutant human TOR1A
# [3] = small molecules captured by biotinylated probe aFGF2 – biochemical, small-molecule microarray, fluorescence 635/667, stem cell growth factor project, primary screen (AID 1067); settings: higher = more signal;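 also: measures binding of biotinylated aFGF2 protein to printed compounds on slides; z-score merges feature fluorescence and signal-to-noise across triplicate slides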
# [4] = small molecules captured by biotinylated probe aFGF10 – biochemical, small-molecule microarray, fluorescence 635/667, stem cell growth factor project, primary screen (AID 1071); settings: higher = more signal;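 also: score merges 667 nm spot intensity and signal to noise from triplicate slides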
# [5] = target: Neurogenic locus notch homolog protein 2 (Homo sapiens) (UniProt Q04721); experiment: small molecules binding Notch2 protein – biochemical, small-molecule microarray, 635 nm fluorescence, stem cell growth factors, primary screen (AID 1073); settings: higher = more signal
# [6] = target: Pro-neuregulin-1, membrane-bound isoform (Homo sapiens) (UniProt Q02297); experiment: small molecules binding neuregulin-1 protein – biochemical, small-molecule microarray, fluorescence 635/667, psychiatric disease protein project, primary screen (AID 1075); settings: NRG1 binding, 635 nm fluorescence, higher = more signal;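 also: score combines 667 nm spot fluorescence with signal to noise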
# Sequence of Pro-neuregulin-1, membrane-bound isoform (Homo sapiens) (Q02297 whole entry, looked up, the tested form may be a part, canonical isoform): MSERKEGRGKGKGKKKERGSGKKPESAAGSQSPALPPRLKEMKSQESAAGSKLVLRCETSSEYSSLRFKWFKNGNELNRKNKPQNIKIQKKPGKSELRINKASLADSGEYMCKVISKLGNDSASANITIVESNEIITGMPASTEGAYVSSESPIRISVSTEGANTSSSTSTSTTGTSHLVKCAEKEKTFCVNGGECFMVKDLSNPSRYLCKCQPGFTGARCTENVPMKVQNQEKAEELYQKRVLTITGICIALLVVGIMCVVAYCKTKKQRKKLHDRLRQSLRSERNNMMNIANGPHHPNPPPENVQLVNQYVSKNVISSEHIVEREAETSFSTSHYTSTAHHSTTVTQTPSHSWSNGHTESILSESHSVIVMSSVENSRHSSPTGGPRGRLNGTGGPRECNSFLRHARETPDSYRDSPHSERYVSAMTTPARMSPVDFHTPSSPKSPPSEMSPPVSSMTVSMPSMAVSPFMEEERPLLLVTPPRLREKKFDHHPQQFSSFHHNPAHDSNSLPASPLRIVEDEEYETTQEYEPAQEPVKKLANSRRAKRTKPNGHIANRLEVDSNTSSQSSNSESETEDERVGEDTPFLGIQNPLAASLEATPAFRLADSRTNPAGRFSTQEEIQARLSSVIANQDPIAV
# [7] = system: Neuregulin-1 EGF-like domain; experiment: small molecules binding NRG1 EGF domain – biochemical, small-molecule microarray, 635 nm fluorescence, primary screen (AID 1081); settings: higher = more signal;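 also: binding of the protein to compounds printed on small-molecule microarray slides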
# [8] = FRG1 expression reporter modulators in myotubes – cell-based, C2C12 myotubes, firefly/Renilla luciferase, luminescence, FRG1 inhibition for FSHD, primary screen (AID 1084); settings: FRG1 promoter luciferase, higher = more signal, called active from +8 up or from −8 down
# [9] = small molecules captured by biotinylated probe aFST – biochemical, small-molecule microarray, fluorescence 635/667, stem cell growth factor project, primary screen (AID 1086); settings: higher = more signal;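 also: score merges 667 nm fluorescence with signal-to-noise of each printed compound spot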
# [10] = binders of probe aHhip on microarray, primary screen, stem cell growth factor project, biochemical, small-molecule microarray, fluorescence 635/667 (AID 1087); settings: higher = more signal;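 also: score merges spot fluorescence at 667nm with spot signal to noise ratio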
# [11] = system: PRMT1 (protein arginine N-methyltransferase 1); experiment: small molecules binding arginine methyltransferase PRMT1 – biochemical, small-molecule microarray, 635 nm fluorescence, primary screen (AID 1088); settings: higher = more signal;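 also: binding of Prmt1 protein to compounds spotted on small-molecule microarray slides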
# [12] = growth effects on S. cerevisiae YJM789 – YJM789 clinical isolate, OD600, 24 h, basal, primary screen (AID 1089); settings: higher = more signal, called active from +8 up or from −8 down;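 also: growth of clinical yeast isolate S. cerevisiae YJM 789 seeded 1000 cells per well; test concentration not given here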
# [13] = S. pombe growth modifiers, basal conditions – strain 972, OD600, 24 h, no modulator, primary screen (AID 1090);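 also: basal condition with compound alone and no growth modifier present; test concentration not given here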; settings: S. pombe 972 growth, higher = more signal, called active from +8 up or from −8 down
# [14] = budding yeast growth modifiers under rapamycin – strain BY4716, OD600, 96 h, primary screen (AID 1091); also: test concentration not given here; settings: S. cerevisiae BY4716 + rapamycin, higher = more signal, called active from +8 up or from −8 down
# [15] = target: Torsin-1A-interacting protein 2 (Homo sapiens) (UniProt Q8NFQ8); experiment: small molecules binding lysate-expressed LULL1 – cell lysate, human LULL1 lysate, 635/667 nm fluorescence, primary screen (AID 1092); settings: small-molecule microarray, hLULL1 lysate binding, 635 nm fluorescence; higher = more signal;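 also: probe is lysate of COS7 cells overexpressing human LULL1; score merges per-feature 667 nm fluorescence with signal-to-noise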
# Sequence of Torsin-1A-interacting protein 2 (Homo sapiens) (Q8NFQ8 whole entry, looked up): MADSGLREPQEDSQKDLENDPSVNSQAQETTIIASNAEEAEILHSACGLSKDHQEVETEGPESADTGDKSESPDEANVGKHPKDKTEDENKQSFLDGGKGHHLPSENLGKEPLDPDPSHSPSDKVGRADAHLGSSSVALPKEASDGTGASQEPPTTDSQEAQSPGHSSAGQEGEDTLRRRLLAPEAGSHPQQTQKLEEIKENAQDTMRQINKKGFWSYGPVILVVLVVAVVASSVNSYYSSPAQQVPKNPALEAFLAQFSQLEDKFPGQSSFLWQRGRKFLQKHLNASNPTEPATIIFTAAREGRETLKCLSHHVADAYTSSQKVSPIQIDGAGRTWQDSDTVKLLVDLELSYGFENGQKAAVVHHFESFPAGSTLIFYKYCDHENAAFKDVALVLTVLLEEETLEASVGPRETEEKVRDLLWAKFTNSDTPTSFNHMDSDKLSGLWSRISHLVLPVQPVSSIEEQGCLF
# [16] = optical density change of DRC41 E. coli – strain DRC41, OD650, 24 h, E. coli filamentation project, primary screen (AID 1093);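 also: MC1000 strain lacking acrAB efflux and sulA so SOS filamentation is blocked; test concentration not given here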; settings: E. coli DRC41 growth, higher = more signal, called active from +8 up or from −8 down
# [17] = probe aLefty2 binding to arrayed compounds – biochemical, biotinylated probe, 635/667 nm fluorescence, primary screen (AID 1094); settings: small-molecule microarray, higher = more signal;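 also: score merges spot fluorescence near 667 nm with spot signal-to-noise ratio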
# [18] = system: Noggin (protein binding on small-molecule microarray); experiment: small molecules binding Noggin protein – biochemical, 635/667 nm fluorescence, primary screen (AID 1095); settings: 635 nm fluorescence, higher = more signal;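 also: score merges 667 nm feature fluorescence with signal to noise over triplicate slides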
# [19] = target: Neurogenic locus notch homolog protein 3 (Homo sapiens) (UniProt Q9UM47); experiment: small molecules binding NOTCH3 protein – biochemical, 635/667 nm fluorescence, primary screen (AID 1096); settings: small-molecule microarray, 635 nm fluorescence, higher = more signal
# Sequence of Neurogenic locus notch homolog protein 3 (Homo sapiens) (Q9UM47 whole entry, looked up): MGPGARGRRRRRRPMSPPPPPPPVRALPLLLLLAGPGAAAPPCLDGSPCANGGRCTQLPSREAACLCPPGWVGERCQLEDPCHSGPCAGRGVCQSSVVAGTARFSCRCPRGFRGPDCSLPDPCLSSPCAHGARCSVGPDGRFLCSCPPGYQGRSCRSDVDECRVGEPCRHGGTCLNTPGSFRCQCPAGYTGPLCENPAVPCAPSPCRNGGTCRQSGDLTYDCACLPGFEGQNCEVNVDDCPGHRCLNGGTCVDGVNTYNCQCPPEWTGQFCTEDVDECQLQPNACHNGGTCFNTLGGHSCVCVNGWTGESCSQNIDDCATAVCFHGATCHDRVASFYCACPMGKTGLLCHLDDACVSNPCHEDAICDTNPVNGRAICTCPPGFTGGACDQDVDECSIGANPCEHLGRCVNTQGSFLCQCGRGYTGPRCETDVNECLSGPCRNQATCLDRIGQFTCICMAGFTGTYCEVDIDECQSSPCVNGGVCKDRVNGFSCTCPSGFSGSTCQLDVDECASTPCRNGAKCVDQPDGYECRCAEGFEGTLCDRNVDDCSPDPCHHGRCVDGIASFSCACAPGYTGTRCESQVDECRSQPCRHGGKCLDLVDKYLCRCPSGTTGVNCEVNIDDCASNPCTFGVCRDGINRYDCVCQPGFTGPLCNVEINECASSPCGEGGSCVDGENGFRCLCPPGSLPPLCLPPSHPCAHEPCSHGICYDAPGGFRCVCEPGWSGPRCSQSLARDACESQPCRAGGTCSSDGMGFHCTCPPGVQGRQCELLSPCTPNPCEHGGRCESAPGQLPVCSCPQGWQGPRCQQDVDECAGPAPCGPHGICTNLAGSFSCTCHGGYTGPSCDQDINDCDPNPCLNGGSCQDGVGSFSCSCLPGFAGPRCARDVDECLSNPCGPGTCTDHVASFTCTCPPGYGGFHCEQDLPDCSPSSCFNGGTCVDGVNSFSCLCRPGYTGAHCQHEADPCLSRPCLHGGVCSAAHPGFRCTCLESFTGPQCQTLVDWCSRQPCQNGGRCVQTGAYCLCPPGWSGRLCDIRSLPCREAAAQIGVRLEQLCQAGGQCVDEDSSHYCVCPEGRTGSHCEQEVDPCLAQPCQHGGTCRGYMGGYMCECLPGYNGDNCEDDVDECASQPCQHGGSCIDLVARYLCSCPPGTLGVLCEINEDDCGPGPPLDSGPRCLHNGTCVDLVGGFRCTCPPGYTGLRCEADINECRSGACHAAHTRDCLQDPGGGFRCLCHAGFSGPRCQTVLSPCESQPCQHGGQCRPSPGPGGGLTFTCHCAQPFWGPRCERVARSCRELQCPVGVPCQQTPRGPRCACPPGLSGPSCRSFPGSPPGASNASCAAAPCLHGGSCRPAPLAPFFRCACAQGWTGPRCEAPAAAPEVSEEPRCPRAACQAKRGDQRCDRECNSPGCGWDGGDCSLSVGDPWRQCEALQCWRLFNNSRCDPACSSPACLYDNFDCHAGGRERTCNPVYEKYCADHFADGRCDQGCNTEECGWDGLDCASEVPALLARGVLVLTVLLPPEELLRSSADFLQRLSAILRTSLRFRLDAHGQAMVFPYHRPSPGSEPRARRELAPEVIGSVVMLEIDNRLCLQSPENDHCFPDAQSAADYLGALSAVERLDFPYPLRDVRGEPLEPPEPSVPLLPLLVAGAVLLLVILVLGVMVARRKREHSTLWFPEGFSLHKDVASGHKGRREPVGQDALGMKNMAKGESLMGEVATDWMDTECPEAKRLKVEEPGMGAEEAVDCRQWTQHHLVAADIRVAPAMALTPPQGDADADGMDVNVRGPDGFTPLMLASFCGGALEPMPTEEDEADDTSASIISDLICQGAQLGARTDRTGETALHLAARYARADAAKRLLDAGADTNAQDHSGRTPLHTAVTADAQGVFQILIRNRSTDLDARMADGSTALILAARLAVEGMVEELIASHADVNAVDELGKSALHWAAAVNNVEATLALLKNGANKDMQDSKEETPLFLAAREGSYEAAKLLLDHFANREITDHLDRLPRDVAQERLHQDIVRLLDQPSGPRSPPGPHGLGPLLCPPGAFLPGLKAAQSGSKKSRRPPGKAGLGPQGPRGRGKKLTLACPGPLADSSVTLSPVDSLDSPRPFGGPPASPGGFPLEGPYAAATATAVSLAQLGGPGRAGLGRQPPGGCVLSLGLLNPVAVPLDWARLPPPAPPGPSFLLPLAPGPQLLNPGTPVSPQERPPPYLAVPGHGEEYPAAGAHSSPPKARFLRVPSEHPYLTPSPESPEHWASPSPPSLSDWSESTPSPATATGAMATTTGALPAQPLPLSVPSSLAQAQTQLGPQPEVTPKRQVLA
# [20] = probe aEGFR binding to arrayed compounds – biochemical, biotinylated probe, 635/667 nm fluorescence, primary screen (AID 1097); settings: small-molecule microarray, higher = more signal;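 also: probe is a biotinylated anti-EGFR antibody binding compounds printed on slides; score combines fluorescence near 667 nm and signal to noise of each spot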
SMILES,composite z-score [1],composite z-score [2],composite z-score [3],composite z-score [4],composite z-score [5],composite z-score [6],composite z-score [7],z-score [8],composite z-score [9],composite z-score [10],composite z-score [11],z-score [12],z-score [13],z-score [14],composite z-score [15],z-score [16],composite z-score [17],composite z-score [18],composite z-score [19],composite z-score [20]
COCCOC(=O)N1C(=O)[C@@]2(c3cc(C#CCC(C(=O)OC)C(=O)OC)ccc31)[C@H](c1ccc(O)cc1)N1[C@H](c3ccccc3)[C@H](c3ccccc3)OC(=O)[C@H]1[C@@H]2C(N)=O,-0.239,0.365,0.0661,1.11,1.1,0.328,1.32,-0.4 (inactive),0.404,-0.124,1.28,-0.151 (inactive),0.431 (inactive),0.291 (inactive),3.06,-0.138 (inactive),0.216,0.604,0.828,0.0717
O=C1O[C@@H](c2ccccc2)[C@@H](c2ccccc2)N2[C@@H](c3ccc(OCCO)cc3)[C@]3(C(=O)Nc4ccc(C#CC5=CCCCC5)cc43)[C@@H](C(=O)O)[C@H]12,0.44,0.681,-0.0158,0.506,1.48,1.59,1.12,0.82 (inactive),0.492,0.0274,1.5,1.73 (inactive),1.22 (inactive),-0.188 (inactive),1.96,0.112 (inactive),0.0919,0.107,0.793,0.0061
COc1ccc(C#Cc2ccc3c(c2)[C@]2(C(=O)N3)[C@H](C(=O)NC[C@H](O)c3ccccc3)[C@H]3C(=O)O[C@H](c4ccccc4)[C@H](c4ccccc4)N3[C@@H]2c2ccc(OCCO)cc2)cc1,-0.547,0.637,-0.0005,0.6,0.975,1.07,1.19,0.943 (inactive),0.0324,-0.32,1.49,2.85 (inactive),1.64 (inactive),4.35 (inactive),2.96,-0.508 (inactive),-0.22,1.52,1.09,-0.0746
C=C(COC)C(=O)CC[C@@H](OC(=O)c1cccnc1)c1ccc(CO)o1,-0.376,0.0139,-0.085,-0.0132,0.167,1.16,0.645,0.614 (inactive),0.0848,0.274,1.35,0.692 (inactive),-0.0164 (inactive),-0.336 (inactive),0.991,0.255 (inactive),-0.21,0.817,0.574,-0.137
CCOC(=O)C[C@H]1[C@H](OC(=O)c2ccccc2-c2ccccc2)[C@@H](NC(=O)Cc2ccc(OC)cc2)c2cc(OCCCO)ccc2N1C(=O)c1ccccc1,-0.0656,0.629,-0.0942,0.321,0.125,-0.299,-0.537,-0.735 (inactive),0.369,-0.0645,-0.617,0.82 (inactive),0.266 (inactive),1.36 (inactive),1.33,-1.08 (inactive),-0.218,-0.337,-0.231,-0.115
[N-]=[N+]=Nc1ccccc1[C@H]1OC(c2ccc(OCCCO)cc2)=N[C@@]1(CCS(=O)(=O)c1ccccc1)C(=O)O,1.13,0.298,0.051,0.0993,0.402,0.826,0.67,3.83 (inactive),0.697,-0.189,0.164,-0.775 (inactive),-3.52 (inactive),-0.0047 (inactive),3.2,1.46 (inactive),0.308,-0.688,-0.0883,-0.179
CC(C)C[C@@H]1NC(=O)[C@H]2C[C@@H](C(=O)NCCCCCCNC(=O)CS)[C@@H](c3cccc(OCCO)c3)N2C1=O,-0.206,0.0281,-0.0493,0.43,1.39,1.24,1.32,-0.154 (inactive),0.752,-0.0645,1.4,-2 (inactive),0.251 (inactive),0.24 (inactive),2.85,0.645 (inactive),-0.108,1.7,1.04,0.0798
CC1CC/C=C\[C@H]2OC34C=CCN(Cc5ccccc5)C(=O)[C@H]3N(CCCCCO)C(=O)[C@@H]4C2C(=O)O1 (stereo not given in full),0.158,-0.467,-0.149,0.155,-0.864,-0.68,1.5,0.367 (inactive),-0.677,-0.312,-0.822,0.0898 (inactive),0.0077 (inactive),-0.506 (inactive),-0.259,-0.964 (inactive),-0.166,-1.07,-0.629,-0.206
COc1ccc(C(O)C2C=CC3C(=O)N(C)C(=O)C3N2Nc2ccccc2)cc1OCc1ccccc1 (stereo not given),0.008,0.174,0.0258,0.386,1.28,1.94,1.31,-1.1 (inactive),0.346,0.208,1.49,-4.02 (inactive),1.11 (inactive),0.317 (inactive),3.41,-1.2 (inactive),0.287,0.102,0.742,0.0099
O=C1OCCC=C[C@H]2OC34C=CCN(Cc5ccccc5)C(=O)[C@H]3N(CCCO)C(=O)[C@@H]4C12 (stereo not given in full),-0.274,0.0519,-0.116,-0.479,-0.747,-0.555,0.187,-0.138 (inactive),-0.327,-0.0003,-0.595,0.252 (inactive),-0.206 (inactive),-1.54 (inactive),0.549,2.79 (inactive),-0.0807,-0.335,-0.278,-0.175
